# Assay outcomes: PubChem, several laboratories
# CatB mix inh: cathepsin B inhibitors from pooled compounds, primary screen, biochemical, compound mixtures, AMC fluorescence; P07858; Purified cathepsin B, AMC dipeptide fluorescence; inhibition, %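 (ten-compound pools at 5 µM per compound and 50 µM total)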; 62,000 tested, 0.06% active; in the data active means inhibition above about 22%, passing the limit was not always enough;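 further: 0% = enzyme without compound and 100% = no enzyme blank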
# TNAP act DEA: human TNAP enzyme activators, primary screen, biochemical, luminescent, intermediate phosphate acceptor level | Alkaline phosphatase, tissue-nonspecific isozyme (Homo sapiens), P05186 | purified TNAP, CDP-star luminescence, 100 mM DEA, 30 min; hits give high values; scale: 0 levamisole-inhibited, 1 vehicle-only enzyme | activation factor at 20 µM | 64,000 tested, under 10 active | AID 813, 2007;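 active means activation factor of at least 2 at 20 µM, relative to controls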
# CatS inh: inhibitors of human cathepsin S, biochemical, compound mixtures; recombinant cathepsin S, AMC dipeptide fluorescence, pooled mixtures; inhibition, %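 (tested at 5 µM per compound within 10-compound mixtures)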; 62,000 tested, 0.06% active; AID 501, 2006; in the data active means inhibition above about 32%, passing the limit was not always enough;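 further: 0% = enzyme without compound and 100% = blank without enzyme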
# MMP13 inh: human MMP13 inhibitors, primary screen, biochemical, FRET peptide cleavage; 65,000 tested, 0.07% active; MMP-13 fTHP FRET cleavage, Mca fluorescence; Collagenase 3 (Homo sapiens), P45452; inhibition, % at 4 µM;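 active means inhibition above the mean of compound-free control plate wells plus 3 SD, cut at about 14% in these data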;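 further: 0% = DMSO wells and 100% = wells with reference MMP-13 inhibitor after basal subtraction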
# CatB inh: human cathepsin B inhibitors, primary screen, biochemical, fluorogenic substrate; inhibition, %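 (tested at 10 µM)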; 63,000 tested, 0.1% active; purified cathepsin B, fluorescence; in the data active means inhibition above about 21%;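 further: 0% = enzyme with no compound and 100% = no enzyme blank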
# CatL inh: inhibitors of human cathepsin L, biochemical; inhibition, %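 (tested at 10 µM)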; purified cathepsin L, fluorogenic substrate, fluorescence; 58,000 tested, 0.17% active; Procathepsin L (Homo sapiens), P07711; AID 460, 2006; in the data active means inhibition above about 45%;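 further: 0% = enzyme with no compound and 100% = no enzyme blank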
# Target sequence (P07711 114-288 limits assumed): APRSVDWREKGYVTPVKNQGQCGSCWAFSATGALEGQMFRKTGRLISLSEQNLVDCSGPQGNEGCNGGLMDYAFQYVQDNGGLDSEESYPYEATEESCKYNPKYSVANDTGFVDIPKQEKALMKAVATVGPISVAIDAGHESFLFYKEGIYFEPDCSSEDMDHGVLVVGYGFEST
# Target sequence (P07711 292-333 limits assumed): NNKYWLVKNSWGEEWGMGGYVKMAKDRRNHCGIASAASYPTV
# Numbers without * were called inactive. The list is not random: actives were taken first. Their share in the collection is about 0.37%.
SMILES,CatB mix inh,TNAP act DEA,CatS inh,MMP13 inh,CatB inh,CatL inh
C[N+]1(C)CCN(c2ccccc2)CC1,7.5,0.8,2.4,-10.8,-1.2,8.0
O=C1NC(=O)C(CCc2ccncc2)(C2CCCCC2)C(=O)N1,9.5,1,19.5,51.7*,-0.3,6.7
CN(C)C(=O)CSc1nnc([C@@H](N)Cc2ccccc2)o1,-2.8,0.9,8.6,-7.3,1.0,103.2*
Cn1ncnc2c(=O)n(C)c(=O)nc1-2,79.6*,1,70.3*,5.0,83.0*,85.4*
CCCC(C)(COC(N)=O)COC(=O)NC(C)C (stereo unspecified),1.5,0.9,-2.8,8.3,9.7,25.1
CCCCCCN=C(C)c1c(O)n(CCCC)c(=O)[nH]c1=O,0.2,0.9,-3.0,4.0,-1.9,6.9
